PubChem BioAssay AID651820 (National Center for Advancing Translational Sciences (NCATS), 2012)
About 12,000 (3.5%) of roughly 340,000 compounds were called active. Inconclusive results (about 18%) are left out. Many of the other results were omitted from the sample, so actives are more common in it than they were. Some structures have more than one record in an assay (separate samples or runs), and their calls can disagree. A number with no mark means an inactive call. Calls come from the whole dose curve; as a rule, active = well fitted inhibition curve with a large enough effect; inconclusive = small, poorly fitted or top-dose-only effect, or another doubt; inactive = no such curve, though single readings can be large or run the other way.

Experiment: qHTS Assay for Inhibitors of Hepatitis C Virus (HCV)
Details: Huh7.5.1 HCVcc-Cre infection, luciferase reporter, 44 h; series mostly up to 41.8 µM; activity change, negative = inhibition: at the top concentration
Procedure, shortened: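 Seed cells (1,000/well) for 4 h; treat with compound and infect with HCVcc-Cre, moi about 0.5. Incubate 44 h, then detect luciferase activity.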
% is set by controls: 0 for no effect and ±100 for the full control effect; potency is the fitted concentration of half-maximal effect.

Going from Cc1ccc(CN2CC(C(=O)N3CCN(S(=O)(=O)c4ccccc4)CC3)CC2=O)cc1 (stereo not given) to NC(=O)C1CCN(C(=O)c2cc(S(=O)(=O)N3CCN(c4ccccc4)CC3)ccc2Cl)CC1, the “activity change, negative = inhibition” value falls from 1.97% to -5.21%.

Compared with Cc1cc(C(C)(C)C)n2nc(C)c(-c3ccccc3)c2n1, Cc1cc(N2CCCC2)n2nc(C)c(-c3ccccc3)c2n1 is lower in “activity change, negative = inhibition” value: 9.38% for the first, 5.02% for the second.

Going from O=C(Nc1nc2ccc([N+](=O)[O-])cc2s1)c1ccncc1 to O=C(COC(=O)c1ccc(F)cc1)Nc1nc2ccc([N+](=O)[O-])cc2s1, the “activity change, negative = inhibition” value falls from -3.8% to -29.2%.

Compared with N#CCC(=O)Nc1ccc(C(=O)OCC(=O)Nc2sc3c(c2C#N)CCCC3)cc1, Cc1cccc(C(=O)OCC(=O)Nc2sc3c(c2C#N)CCC3)c1 is higher in “activity change, negative = inhibition” value: -2.61% for the first, 8.66% for the second.

Going from CC(=O)c1c(C)[nH]c(C(=O)OCC(=O)Nc2cc(S(=O)(=O)N3CCCCC3)ccc2C)c1C to CC(=O)c1c(C)[nH]c(C(=O)COC(=O)c2cccs2)c1C, the “activity change, negative = inhibition” value rises from -17.6% to 2.01%.

Compared with NN=C(NN=Cc1ccccc1)c1ccccc1, O=[N+]([O-])c1cc2ccccc2nc1-c1ccccc1 is lower in “activity change, negative = inhibition” value: 4.38% for the first, -18.8% for the second.

First: CC1CCCCC12NC(=O)N(CC(=O)Nc1ccc(S(=O)(=O)Nc3ncccn3)cc1)C2=O (stereo not given)
Second: C[C@H](CO)N1C[C@H](C)[C@@H](CN(C)C(=O)NC2CCCCC2)Oc2ccc(NC(=O)c3ccncc3)cc2C1=O
The “activity change, negative = inhibition” value of the first is higher: 26.4% for the first, 15.1% for the second.

Compared with COc1ccc(NC(=O)CC2SC(N3CCCCC3)=NC2=O)cc1OC (stereo not given), COc1ccc(C(=O)OCc2cc(=O)n3ccsc3n2)cc1F is lower in “activity change, negative = inhibition” value: 17.1% for the first, -17% for the second.

Going from Cc1ccc(CN(C)CC(=O)Nc2cccc([N+](=O)[O-])c2)o1 to CN(CC(=O)Nc1cccc(F)c1)CC(=O)Nc1cccc([N+](=O)[O-])c1, the “activity change, negative = inhibition” value rises from -24.5% to -21.1%.

Compared with COc1ccc(/C=C2/CCCc3ccccc3C2=O)cc1, COc1ccccc1CNC(=O)CSc1nc(=O)n(Cc2ccncc2)c2c1CCC2 is higher in “activity change, negative = inhibition” value: -7.8% for the first, 3.26% for the second.

Going from O=C(NCC(c1ccco1)N1CCc2ccccc2C1)c1ccccc1Cl (stereo not given) to COc1ccc(S(=O)(=O)N2CCc3ccccc32)cc1C(=O)Nc1cc(S(C)(=O)=O)ccc1Cl, the “activity change, negative = inhibition” value rises from -11.9% to -5.31%.

Compared with CC(=O)C(CC(=O)N1CCCC1)C(=O)Nc1ccc(Cl)cc1 (stereo not given), Cc1c(C)n2c(SCC(=O)N3CCCC3)nnc2[nH]c1=O is higher in “activity change, negative = inhibition” value: 6.34% for the first, 12.3% for the second.

Going from CC/C(=C\c1ccc(Cl)cc1)c1ccncc1 to O=C(O)Cc1sc(-c2ccccc2)nc1-c1cccs1, the “activity change, negative = inhibition” value falls from 7.6% to 7.27%.

Compared with COC(=O)c1ccc(CNC(=O)Cn2cc(C)c(=O)[nH]c2=O)cc1, CCOc1cc2[nH]c(=S)n(Cc3ccc(C(=O)NCCOC)cc3)c(=O)c2cc1OCC is lower in “activity change, negative = inhibition” value: 9.79% for the first, -16.6% for the second.

First: O=c1nc(NO)ccn1C1CCCO1 (stereo not given)
Second: CCNC(=O)CSc1nc(-c2ccccc2)cs1
The “activity change, negative = inhibition” value of the first is higher: 12.9% for the first, 9.62% for the second.

First: COc1ccccc1N(CC(=O)Nc1ccc(C)cc1Cl)S(=O)(=O)c1cccs1
Second: COc1ccc2ccccc2c1/C=N/NC(=O)c1cc(C)[nH]n1
The “activity change, negative = inhibition” value of the first is lower: -23.6% for the first, -6.93% for the second.

Going from COc1ccccc1Cn1c(=S)[nH]c2cc(C(=O)N3CCN(C)CC3)ccc2c1=O to CCCCn1c(N)c(N(CC(C)C)C(=O)c2ccc(-n3c(C)ccc3C)cc2)c(=O)[nH]c1=O, the “activity change, negative = inhibition” value falls from 4.3% to -16.9%.

Going from CCN(C[C@H]1N[C@@](Cc2ccccc2)(C(=O)OC)[C@H]2C(=O)N(Cc3ccccc3)C(=O)[C@@H]12)C(=O)c1ccc(C)cc1 to O=C(CSCC(=O)Nc1cccc([N+](=O)[O-])c1)Nc1ccccc1, the “activity change, negative = inhibition” value rises from -2.26% to 11.5%.

Going from Cc1cc(C(=O)N/N=C/c2cc([N+](=O)[O-])cc(C)c2O)n[nH]1 to CCOC(=O)C(=O)Nc1nc(-c2ccccc2)c(CC)s1, the “activity change, negative = inhibition” value falls from 0.137% to -1.32%.

In the case of CC1O[C@@H](OC2C(O)C(C)O[C@H](OC(=O)[C@]34CCC(C)(C)C[C@H]3C3=CCC5[C@@]6(C)CC(O)C(O[C@@H]7OC(CO)C(O)[C@@H](O)[C@@H]7O)[C@@](C)(C(=O)O)C6CC[C@@]5(C)[C@]3(CO)CC4)C2O[C@H]2OC(C)[C@@H](O[C@@H]3OCC(O[C@@H]4OC(CO)C(O)[C@H](O)C4O)[C@@H](O)[C@@H]3O)[C@H](O)C2O)C(O)C(O)C1O (stereo not given in full), the “activity change, negative = inhibition” value is reported as 15.8%.

With Cc1nn2c(NCCN(C)C)c3c(nc2c1-c1ccccc1)CCC3 the Potency was 12.6 µM (active).
For O=C(NC(Nc1nc2ccc([N+](=O)[O-])cc2s1)(C(F)(F)F)C(F)(F)F)c1ccccc1, the Potency was 0.562 µM (active).
With CC(=O)c1c(C)[nH]c(C(=O)OCC(=O)NCCC(C)C)c1C the Potency was 11.2 µM (active).
For CC(=O)c1c(C)[nH]c(C(=O)OCC(=O)Nc2sc3c(c2C#N)CCCC3)c1C, the Potency was 12.6 µM (active).
For Cc1ccc(NC(=O)CN(C)CC(=O)Nc2cccc(F)c2)cc1[N+](=O)[O-], the Potency was 5.62 µM (active).
With Oc1c(Cl)cc(Cl)c(Cl)c1Cc1c(O)c(Cl)cc(Cl)c1Cl the Potency was 8.91 µM (active).
For CCOc1cc2[nH]c(=S)n(Cc3ccc(C(=O)N4CCN(C)CC4)cc3)c(=O)c2cc1OCC, the Potency was 12.6 µM (active).
In the case of CC(C)(C)c1cc(C(=O)N/N=C/c2ccc([N+](=O)[O-])s2)n[nH]1, the Potency is reported as 25.1 µM (active).
For O=C(CSc1nc(-c2ccccc2)cs1)Nc1cccc([N+](=O)[O-])c1, the Potency was 11.2 µM (active).
With C/C(=N/Nc1nc(-c2ccccc2)c(CC(=O)O)s1)c1ccccc1 the Potency was 12.6 µM (active).

For Oc1c(Cl)cc(Cl)c(Cl)c1Cc1c(O)c(Cl)cc(Cl)c1Cl, the activity change, negative = inhibition was -0.125% [at 8.37 µM].
